# Reference: the supplement of paper PMC9262897, “Low-cost anti-mycobacterial drug discovery using engineered E. coli” (Nature Communications, 2022)
# Structures can show the parent of a compound that is named as a salt. ± gives the standard deviation of the averaged measurements.
# Columns and labels:
# Test in all cases: growth (OD600 after 10 h); higher = more growth (less inhibition)
# [1] = tested on: E. coli TESEC Alr+ wild-type control; conditions: compound 0.1 mM; raw OD600 reference: median of DMSO wells 0.241, cell-free background 0.041
# Experimental: (§1)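 TESEC Mtb Alr E. coli, or the Alr+ wild-type control, in 384-well plates with Prestwick library compounds at 0.1 mM and 1% DMSO, across arabinose induction levels of 1E3 to 1E7 nM. Growth is read as OD600 after 10 h at 37 °C in triplicate biological replicates.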
# E. coli TESEC Mtb Alr [2] = conditions: compound 0.1 mM
# Experimental: as §1
# E. coli TESEC Mtb Asd = conditions: compound 0.1 mM
# Experimental: (§2)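 TESEC E. coli strains in which the native enzyme is deleted and replaced by arabinose-inducible Mtb Asd, DapB, CysH or TrpD, each grown in its selective medium. Strains were screened against the Prestwick library at 0.1 mM and 1% DMSO in 384-well format at low and high arabinose induction. Growth is read as OD600 after 10 h in triplicate.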
# E. coli TESEC Mtb DapB = conditions: compound 0.1 mM
# Experimental: as §2
# [3] = tested on: E. coli TESEC Alr+ wild-type control; conditions: compound 0.1 mM; raw OD600 reference: median of DMSO wells 0.49, cell-free background 0.052
# Experimental: (§3)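 TESEC Mtb Alr E. coli (ΔaraC ΔtolC ΔentC Δalr ΔdadX, arabinose-inducible Mtb Alr) or the Alr+ wild-type control strain, grown in defined M9-fructose medium without D-alanine in 96-well plates with Prestwick library compounds at 0.1 mM and 1% DMSO. Low Alr induction is 0.1 µM arabinose and high induction is 10 mM arabinose.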
# E. coli TESEC Mtb Alr [4] = conditions: compound 0.1 mM; remark: listed apart in the source
# Experimental: as §3
# [5] = arabinose 1000 nM, raw OD600 reference: median of DMSO wells 0.294, cell-free background 0.041
# [6] = arabinose 10000 nM, raw OD600 reference: median of DMSO wells 0.264, cell-free background 0.041
# [7] = arabinose 100000 nM, raw OD600 reference: median of DMSO wells 0.201, cell-free background 0.041
# [8] = arabinose 1000000 nM, raw OD600 reference: median of DMSO wells 0.193, cell-free background 0.041
# [9] = arabinose 10000000 nM, raw OD600 reference: median of DMSO wells 0.146, cell-free background 0.041
# [10] = arabinose induction (level): High, raw OD600 reference: median of DMSO wells 0.331, cell-free background 0.041
# [11] = arabinose induction (level): Low, raw OD600 reference: median of DMSO wells 0.417, cell-free background 0.041
# [12] = arabinose induction (level): High, raw OD600 reference: median of DMSO wells […], cell-free background 0.041
# [13] = arabinose induction (level): Low, raw OD600 reference: median of DMSO wells 0.227, cell-free background 0.041
# [14] = arabinose 100 nM, raw OD600 reference: median of DMSO wells 0.413, cell-free background 0.052
# [15] = arabinose 10000000 nM, raw OD600 reference: median of DMSO wells […], cell-free background 0.052
Compound,growth [1],growth (E. coli TESEC Mtb Alr [2]; [5]),growth (E. coli TESEC Mtb Alr [2]; [6]),growth (E. coli TESEC Mtb Alr [2]; [7]),growth (E. coli TESEC Mtb Alr [2]; [8]),growth (E. coli TESEC Mtb Alr [2]; [9]),growth (E. coli TESEC Mtb Asd; [10]),growth (E. coli TESEC Mtb Asd; [11]),growth (E. coli TESEC Mtb DapB; [12]),growth (E. coli TESEC Mtb DapB; [13]),growth [3],growth (E. coli TESEC Mtb Alr [4]; [14]),growth (E. coli TESEC Mtb Alr [4]; [15])
O=C(O)Cc1sc(-c2ccccc2)nc1-c1ccc(Cl)cc1 [Fentiazac],0.168 ± 0.0065,0.17 ± 0.0076,0.137 ± 0.0036,0.165 ± 0.0017,0.152 ± 0.0063,0.158 ± 0.0089,0.189 ± 0.0056,0.187 ± 0.018,0.206 ± 0.012,0.223 ± 0.029,0.286 ± 0.012,0.141 ± 0.064,0.14 ± 0.033
O=C1C(CC[S+]([O-])c2ccccc2)C(=O)N(c2ccccc2)N1c1ccccc1 (stereo not drawn) [Sulfinpyrazone],0.167 ± 0.0026,0.244 ± 0.0079,0.241 ± 0.006,0.17 ± 0.01,0.151 ± 0.0048,0.146 ± 0.0031,0.26 ± 0.063,0.316 ± 0.087,0.182 ± 0.0043,0.203 ± 0.023,0.542 ± 0.093,0.38 ± 0.0087,0.33 ± 0.011
O=P(O)(O)C(O)(Cc1cccnc1)P(=O)(O)O [Risedronic acid monohydrate],0.247 ± 0.0087,0.2984 ± 0.0028,0.265 ± 0.0074,0.191 ± 0.0063,0.196 ± 0.0097,0.156 ± 0.0062,0.278 ± 0.053,0.376 ± 0.05,0.192 ± 0.014,0.26 ± 0.052,0.608 ± 0.083,0.426 ± 0.015,0.277 ± 0.011
Cc1c(N(C)C)c(=O)n(-c2ccccc2)n1C [Amidopyrine],0.242 ± 0.0096,0.28 ± 0.016,0.2721 ± 0.0006,0.225 ± 0.02,0.184 ± 0.0082,0.138 ± 0.0025,0.373 ± 0.017,0.41 ± 0.042,0.21 ± 0.017,0.254 ± 0.056,0.462 ± 0.039,0.412 ± 0.0055,0.365 ± 0.037
CNCCC=C1c2ccccc2CCc2ccccc21 [Nortriptyline hydrochloride],0.188 ± 0.014,0.181 ± 0.0093,0.205 ± 0.011,0.155 ± 0.01,0.0683 ± 0.00076,0.0845 ± 0.0019,0.137 ± 0.0013,0.179 ± 0.0089,0.185 ± 0.025,0.195 ± 0.04,0.46 ± 0.061,0.4083 ± 0.0029,0.264 ± 0.013
CC[C@H](C)[C@H](N)C1=N[C@H](C(=O)N[C@@H](CC(C)C)C(=O)N[C@H](CCC(=O)O)C(=O)N[C@H](C(=O)N[C@H]2CCCCNC(=O)[C@H](CC(N)=O)NC(=O)[C@@H](CC(=O)O)NC(=O)[C@H](Cc3cnc[nH]3)NC(=O)[C@@H](Cc3ccccc3)NC(=O)[C@H]([C@@H](C)CC)NC(=O)[C@@H](CCCN)NC2=O)[C@@H](C)CC)CS1 [Bacitracin],0.306 ± 0.0084,0.324 ± 0.0095,0.252 ± 0.0038,0.387 ± 0.0099,0.176 ± 0.0086,0.214 ± 0.013,0.298 ± 0.05,0.269 ± 0.054,0.266 ± 0.033,0.243 ± 0.028,0.49 ± 0.073,0.421 ± 0.015,0.348 ± 0.028
